This is a sample that favours compounds with a hit; in the whole collection about 1.7% have one here.
Peg3 imprint: qHTS Assay for Compounds that Induce Erasure of Genomic Imprints | mouse ES Peg3-LacZ reporter, beta-gal luminescence, 40 h | Potency, µM (series often up to 60.7 µM), most hits filed as activators | 110,000 compounds, 0.02% hits | AID 1948, 2009
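Each well holds 300 Peg3LacZ-Neo (maternal) female ES cells incubated 40 h at 37C, 5% CO2. LacZ is measured by BetaGlo luminescence, with AC50 and maximum efficacy derived from dose-response curves.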
p53ts 32C tox: qHTS Screen for Compounds that Selectively Target Cancer Cells with p53 Mutations: Cytotoxicity of p53ts Cells at the Permissive Temperature; H1299-p53A138V at 32C, ATP luminescence viability, 24 h; Potency, µM (top dose mostly 46.1 µM), most hits filed as cytotoxic; 130,000 compounds, 0.93% hits; AID 924, 2007; note: nearly all actives have a fitted effect of over 55% in size
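Viability by ATPlite luminescence after 24 h compound treatment (up to 46 uM) at the permissive 32C. Cells are H1299 carrying p53 A138V. Scale runs from DMSO basal to 100 uM tamoxifen as full kill; AC50 from Hill fits.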
p53ts 39C kill: qHTS Screen for Compounds that Selectively Target Cancer Cells with p53 Mutations: Cytotoxicity of p53ts Cells at the Nonpermissive Temperature. H1299-p53A138V viability at 39C, ATP luminescence, 24 h. Potency, µM (top dose mostly 46.1 µM), actives largely listed as cytotoxic. 130,000 compounds, 1.5% hits. AID 902, 2007; note: nearly all actives have a fitted effect of over 55% in size
IkB signaling: IkB Signaling. AID 445, 2006. Potency, µM (highest dose often 57.1 µM). ABC-DLBCL IkBa-CBG/CBR dual luciferase ratio, 4 h; response scale: scaled: untreated 0%, proteasome inhibitor 100%. 110,000 compounds, 0.04% hits; active = well fitted curve in the direction sought with a large enough effect in the signal ratio, not every such curve was filed as active; inconclusive = small, poorly fitted or top-dose-only effect, or a change in a side signal; the % refers to the signal ratio;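 note: the direction sought is a rising ratio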
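Luminescence ratio of IκBα-fused green versus native red beetle luciferase in OCI-Ly3 cells, 4 h post-doxycycline with compound; red signal alone, scaled from basal (0%) to zero light (-100%), flagged nonspecific or cytotoxic effects.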
Hits are given with their value; . = inactive; ? = inconclusive; / = no result shown; [ ] = another dose, or the depositor's remark. Unless noted, calls come from the whole dose curve; as a rule, active = well fitted curve in the direction sought with a large enough effect; inconclusive = small, poorly fitted or top-dose-only effect, or another doubt; inactive = no such curve, though single readings can be large; an effect the other way counts as inactive or inconclusive.

SMILES	Peg3 imprint	p53ts 32C tox	p53ts 39C kill	IkB signaling
COc1ccc(Cl)cc1NC(=O)c1cc(C)nn1-c1ccccc1	.[10.9 µM]	.	.	?
CCn1cc2nc(SCc3ccccc3)n(Cc3ccc(C)cc3)c(=O)c2n1	.[10.9 µM]	.	.	.
O=C(NC(=S)N(CCc1ccccc1)CCc1ccccc1)c1ccco1	/	.	11µM	/
c1ccc(-c2nnc3sc(-c4ccncc4)nn23)cc1	.	.	.	.
O=C(Nc1nnc(SCC(=O)N2CCCc3ccccc32)s1)c1ccc2ccccc2c1	/	/	3.16µM	/
CCS(=O)(=O)c1ncc(N(Cc2ccccc2)Cc2ccco2)c(C(=O)Nc2cccc(Cl)c2C)n1	.[10.9 µM]	.	.	?
CC(=O)Nc1cccc(-c2nnc(SCC(=O)c3cc([N+](=O)[O-])ccc3Cl)o2)c1	.[10.9 µM]	?	12.6µM	?
O=C(O)c1ccc(NS(=O)(=O)c2cccc3ccccc23)cc1	/	.	.	/
CCCCCCCCCCCCCCCC(=O)O[C@H](CC(=O)O)C[N+](C)(C)C	.	13µM	?	.
O=S1(=O)Nc2c(ccc3cccnc23)-c2ccccc21	.	.	.	0.794µM
CSc1ccc(/C=C/c2nc3ccccc3n2S(=O)(=O)c2ccc(Br)cc2)cc1	.[10.9 µM]	3.2µM	1.1µM	?
COC(=O)c1c(SC)nc2ccccc2c1OCc1cc(C)ccc1C	.[10.9 µM]	.	.	.
O=C(O)[C@@H](Br)[C@@H](Br)c1ccccc1[N+](=O)[O-]	.[10.9 µM]	.[9.22 µM]	.[9.22 µM]	.[11.4 µM]
Cc1ccc(C)c(CN2CCC(CNC(=O)c3cc4ccc5cccnc5c4[nH]3)CC2)c1	.[10.9 µM]	.	.	.
O=C1NCCCC2c3c(cc(Br)c(O)c3Br)OC12N1CCOCC1 (centres undefined)	.	.	.	.
Cc1oc2ccc(O)c(CN3CCCCCC3)c2c1C(=O)Nc1cccc(C(F)(F)F)c1	.[10.9 µM]	.	15.8µM	.
COc1ccc(-c2noc(-c3ccccc3-c3ccccc3)n2)cc1OC	.	.	.	.
O=C(/C=C/c1ccccc1)c1cccs1	.	32µM	.	/
Cc1cc(C)n(-c2ccc(C(=O)Nc3sccc3C(N)=O)cc2)n1	.	?	?	?
c1ccc2c(c1)CCN(c1nc3cc4c(cc3s1)OCO4)C2	.	12.6µM	?	?
CCC(=O)NCCc1nc2cc(NC(=O)c3cccc(Br)c3)ccc2n1C	.[10.9 µM]	13µM	10µM	.
COc1ccc(C(=O)Nc2cc(OC)cc(OC)c2)cc1	.	13µM	?	?
COc1ccc(Nc2nc3c(S(=O)(=O)c4ccccc4)nnn3c3ccc(Cl)cc23)cc1OC	.[10.9 µM]	.	.	.
CCOC(=O)C1CCN(C(=O)CSc2n[nH]c(-c3ccccc3Cl)n2)CC1	.[10.9 µM]	.	.	?
Cc1nc2cc(NC(=O)Nc3nccs3)ccc2n1C	.	7.9µM	7.9µM	.
SMILES	Peg3 imprint	p53ts 32C tox	p53ts 39C kill	IkB signaling
CCOC(=O)c1ccc(N2C(=O)c3n[nH]c(-c4cccs4)c3C2c2ccc(CC)cc2)cc1 (centres undefined)	.[10.9 µM]	?	10µM	?
Cc1ccc(C2CC(=O)Oc3ccc(O)cc32)cc1 (centres undefined)	.	/	/	/
COc1cccc(C(=O)NC2=NCCS2)c1	.	15.8µM	?	.
CCOc1ccccc1NC(=O)CC(c1ccc(F)cc1)N1Cc2ccccc2C1=O (centres undefined)	.[10.9 µM]	.	.	.
CCC1(O)CC2CN(CCc3c([nH]c4ccccc34)[C@@](C(=O)OC)(c3cc4c(cc3OC)N(C=O)C3[C@]45CCN4CC=C[C@@](CC)([C@@H](OC(C)=O)[C@]3(O)C(=O)OC)[C@H]45)C2)C1 (some centres undefined)	.	/	/	/
C[C@H]1CCCC2(CC[N+](C)(CCC[N+](C)(C)C)CC2)C1 (some centres undefined)	.[10.9 µM]	.[9.22 µM]	.[9.22 µM]	.[11.4 µM]
CCCc1nc2ccccc2c(=O)n1/N=C/c1ccc(O)cc1	.	.	.	.
COc1ccc(NC(=O)c2cnc[nH]2)cc1	.[10.9 µM]	7.9µM	13µM	.
Cc1ccc(C(=O)Nc2ccc(Cl)cn2)cc1	.	7.94µM	?	?
CCc1ccc(-c2nc(CN3CCCC(C(=O)N4CCN(c5cc(Cl)ccc5C)CC4)C3)c(C)o2)cc1 (centres undefined)	.[10.9 µM]	12.6µM	?	?
COc1cc(C(=O)Nc2ccc3c(c2)OCCO3)ccc1OC(F)F	.	16µM	13µM	?
CSc1ncnc2c1ncn2C1OC(CO)C(O)C1O (centres undefined)	?	?	10µM	/
COCCn1c(=O)c(CCc2ccccc2)nc2cnc(N3CCOCC3)nc21	4µM	.	.	.[11.4 µM]
COc1ccc(-c2nc(-c3ccc(NC(=O)c4ccc(Br)o4)cc3)no2)cc1OC	.	?	13µM	.
c1cn2c(NC3CCCC3)c(-c3ccc(N4CCOCC4)cc3)nc2cn1	.	10µM	16µM	.
Cc1cc(N2CCN(C)CC2)nc2ccc(NC(=O)Nc3ccccc3Br)cc12	.[10.9 µM]	16µM	13µM	.
c1ccc(N2CCN(c3nc4cc5c(cc4s3)OCO5)CC2)cc1	.	.	.	.
Cc1cccc(CSc2ncc(Cl)c(C(=O)Nc3nc4ccc(F)cc4s3)n2)c1	.[10.9 µM]	.	.	.
COc1ccc(S(=O)(=O)Nc2cccc(-c3ccc(N4CCCCC4)nn3)c2)cc1F	.[10.9 µM]	12.6µM	12.6µM	.
CCN1CCN(c2cc(C)c3cc(NC(=O)/C=C/c4cccc(OC)c4OC)ccc3n2)CC1	.[10.9 µM]	?	?	.
N#Cc1c(-n2ncnc2-c2cccc(Br)c2)sc2c1CCCCC2	.[10.9 µM]	.	.	?
CCCCN(C)CC(O)Cn1cc(/C=C/C(=O)c2ccc(C)cc2)c2ccccc21 (centres undefined)	.[10.9 µM]	?	16µM	?
COc1ccc(NC(=O)CSc2nnc(NC(=O)Nc3ccc(OC)cc3)s2)cc1	.[10.9 µM]	.	?	.
COC(=O)/C=C/S(=O)(=O)c1ccc(NC(C)=O)cc1	.	?	?	?
CCCC(=O)c1cc(O)c(O)cc1O	.	.[1.84 µM]	.	.
SMILES	Peg3 imprint	p53ts 32C tox	p53ts 39C kill	IkB signaling
COc1ccc(-c2cc(C(F)(F)F)nc(SCCC(=O)Nc3ccccc3F)n2)cc1	.[10.9 µM]	.	.	.
CCc1ccccc1-n1c(SCC(=O)Nc2ccc(C)cc2)nc2n[nH]c(C)c2c1=N	.[10.9 µM]	.	.	?
CCOc1ccc(C2=C(C(C)=O)Sc3nnc(C)n3N2C(C)=O)cc1	.[10.9 µM]	.	.	?
Cc1ccc2nc(/C(C#N)=C/c3cccc(Br)c3)[nH]c2c1	.[10.9 µM]	?	.	.
Cc1ccc(-n2c(SCc3ccccc3C)nc3[nH]ncc3c2=O)cc1C	.[10.9 µM]	.	25.1µM	?
c1nnc(NC2=NCCCCC2)s1	.	.	.	.
CCCCNC(=O)c1cnn2c(C)c(Cc3c(C)cc(C)cc3C)c(C)nc12	.[10.9 µM]	?	15.8µM	?

Screening data from PubChem.
